# Source: PubChem BioAssay (NCI)
# The panel holds about 83,000 compounds, 20% with a hit somewhere; the sample as a whole holds those more often.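 Percent growth is the endpoint: 0 to 100 indicates growth inhibition (40 means 60% inhibition), 0 means no net growth, and negative values indicate cell death.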 Calls of active or inactive are those of the source.
# System: OVCAR-8 ovarian
# Assay: NCI-60 one-dose screen, 48 h (100 = growth as untreated, 0 = no growth, -100 = all killed)
# Conditions: 10 µM unless noted
# Procedure: Growth inhibition of the OVCAR-8 human tumor cell line is measured as a screen for anti-cancer activity. Cells are grown in 96 well plates and exposed to the test compound for 48 hours. Compounds are tested at a single concentration, which is 10^-5 M for most compounds. The reported endpoint is percent growth (GI% or GIPRCNT), where numbers from 0 - 100% represent growth inhibition, and numbers from -100% - 0 represent cell death. For example, a value of 40 represents 60% growth inhibition. A value of 0 means no net growth occurred over the course of the experiment. A value of -40 indicates 40% of cells at the beginning of the experiment died by the end of the experiment. A value of -100 means all cells are dead at the end of the experiment.
# NCI-60 Human Tumor Cell Lines Screen was performed using the standard one-dose NCI protocol, which is described in more detail at https://dtp.cancer.gov/discovery_development/nci-60/default.htm.
# Compounds with GIPRCNT values below 10 were considered active. Activity score was based on GIPRCNT using the following formula: […]
# Score is 0 for GIPRCNT values of 100 or above, 50 for GIPRCNT values of 0, and 100 for GIPRCNT values of -100.
row,SMILES,growth
1,c1cc(CNC23CC4CC(CC(C4)C2)C3)cc(C[N+](Cc2cccc(CNC34CC5CC(CC(C5)C3)C4)c2)(Cc2cccc(CNC34CC5CC(CC(C5)C3)C4)c2)Cc2cccc(CNC34CC5CC(CC(C5)C3)C4)c2)c1 (stereo not given),7.24% [42 µM] (active)
2,CN1CCN(C(=O)[C@@]2(C)CC[C@]3(C)CC[C@]4(C)C(=CC[C@@H]5[C@@]6(C)CC[C@H](OC(=O)c7cccnc7)C(C)(C)[C@@H]6CC[C@]54C)[C@@H]3C2)CC1,60.2% (inactive)
3,O=C1NC(c2ccc(F)cc2)N=C2C(c3ccccc3)=NOC12 (stereo not given),106% (inactive)
4,Oc1ccc(CNNc2ccnc3c(O)cccc23)c2cccnc12,20.8% (inactive)
5,CCOC(=O)c1c(C)nc2c(c1N)/C(=C/c1cccs1)C(=O)N2Cc1ccccc1,70.7% (inactive)
6,O=C(O)c1cn(C2CC2)c2cc(N3CCN(C(=O)CSc4nnc(-c5ccc(Cl)cc5)n4-c4ccccc4)CC3)c(F)cc2c1=O,102% (inactive)
7,COc1cccc(NC(=O)Nc2ccc(Oc3ncnc4[nH]c(C)c(C)c34)cc2)c1,77% (inactive)
8,CC(=O)Nc1ccc2c(c1)Cc1cc(F)ccc1-2,97.5% (inactive)
9,CCCn1c2cc(OCc3cn(-c4ccc(Cl)cc4)nn3)ccc2c2ccnc(C)c21,49.9% (inactive)
10,Cc1cccc2nc3c(n12)C(=O)C(=O)c1ccccc1-3,46.9% (inactive)
11,CCCCOc1nc2ccc(C)cc2cc1/C=C/C(=O)/C=C/c1ccc2c(c1)OCO2,38.7% (inactive)
12,C=CCn1c(SCC(=O)Nc2ccc(C(=O)/C=C/c3cc(OC)c(OC)c(OC)c3)cc2)nnc1-c1ccc(Cl)cc1,7.91% (active)
13,C=C1C(=O)O[C@H]2[C@H]1CC/C(COC(=O)/C=C/c1cccnc1)=C\CC[C@@]1(C)O[C@@H]21,40.6% (inactive)
14,COc1ccc(Nc2cc(NC(=O)CNc3cc(OC)c(Cl)c(OC)c3Cl)ncn2)cc1,78.2% (inactive)
15,O=c1cc(/C=N\Nc2nc(-c3ccc(Cl)cc3Cl)cs2)c2cc(Cl)ccc2o1,99.7% (inactive)
16,CC(C)(C)c1ccc(O)c(Cc2cc(C(C)(C)C)ccc2O)c1,90.3% (inactive)
17,CC(C)(C)CC(C)(C)Cc1ccc(OCCOCC[N+](C)(C)Cc2ccccc2)cc1,22.8% (inactive)
18,COc1cc(NC(=O)COc2cc(C)nc3ccc(OC)cc23)cc(OC)c1,93.6% (inactive)
19,COC(=O)c1oc2c(C(=O)/C=C/c3ccc(OC)cc3)c(OCCCN3CCCCC3)ccc2c1C,-22.7% (active)
20,COC(=O)c1ccc(NC(=O)CSc2nc(-c3ccc(F)cc3)nc3ccccc23)cc1,82.2% (inactive)

row,SMILES,growth
1,C=C1C(=O)O[C@H]2[C@H]1CC/C(COC(=O)n1ccnc1)=C\CC[C@@]1(C)O[C@@H]21,99.8% (inactive)
2,CN(C)CSc1nc2ccccc2s1,104% (inactive)
3,O=C1CC23OC4ON=C(Br)C4C2C(O)c2ccccc2N13 (stereo not given),104% (inactive)
4,COCCc1n(Cc2ccc3ccccc3c2)c2ccccc2[n+]1Cc1ccc2ccccc2c1,-54.6% (active)
5,CC1CCCN(CCCCCOc2ccc3oc4ccccc4c(=O)c3c2)C1 (stereo not given),77.5% (inactive)
6,COc1ccc(-n2cc(-c3ccc(Cl)c(Cl)c3)[nH]c2=O)cc1OC,94.6% (inactive)
7,Sc1cccc2cccnc12,27.1% (inactive)
8,Cc1nc2sc(C(=O)Nc3ccccc3)c(N)c2cc1C(C)O (stereo not given),36.4% (inactive)
9,CC(=O)OC[C@]12CC[C@@H](c3cn(Cc4ccc(Cn5cc([C@@H]6CC[C@]7(COC(C)=O)CC[C@]8(C)[C@H](CC[C@@H]9[C@@]%10(C)CC[C@H](OC(C)=O)C(C)(C)[C@@H]%10CC[C@]98C)[C@@H]67)nn5)cc4)nn3)[C@@H]1[C@H]1CC[C@@H]3[C@@]4(C)CC[C@H](OC(C)=O)C(C)(C)[C@@H]4CC[C@@]3(C)[C@]1(C)CC2,92% (inactive)
10,C#CCOC(=O)[C@]1(C)CCC[C@]2(C)[C@H]3C[C@H]4C(C(C)C)=C[C@]3(CC[C@H]21)[C@@H]1C(=O)CCC(=O)[C@@H]14,90.5% (inactive)
11,CCC[S@@](=O)c1ccc2nc(NC(=O)OC)[nH]c2c1,77.1% (inactive)
12,O=C1CC(c2ccc(O)c(O)c2)Oc2cc(O)c([C@@H]3O[C@H](CO)[C@@H](O)[C@H](O)[C@H]3O)c(O)c21 (stereo not given in full),101% (inactive)
13,N#Cc1c(-c2ccc(F)cc2)nc(N/N=C/c2c[nH]c3ccccc23)nc1N1CCOCC1,58% (inactive)
14,Nc1c(C(=O)Nc2cccc3ccccc23)sc2nc3c(cc12)CCCCCC3,19.8% (inactive)
15,COc1ccc2c(c1)Oc1nc(N)c(C#N)c(N)c1C2Sc1ccc(SC)cc1 (stereo not given),21.2% (inactive)
16,COC(=O)c1cncc(C(=O)Nc2ccc(-n3cnc4ccccc43)cc2)c1,97.2% (inactive)
17,O=C1NCc2ccc3c(-c4cccc(Cl)c4)c[nH]c3c21,25.4% (inactive)
18,N#CC(C#N)=C1NC(c2ccccc2)=C(c2ccccc2)C(c2ccccc2Cl)=C1C#N,88.1% (inactive)
19,COc1ccc(-n2nc(C(=O)NCC(=O)O)nc2-c2ccccc2)cc1,111% (inactive)
20,Cc1nccc2c3ccc(OCc4cn(-c5ccccc5)nn4)cc3n(CCCc3ccccc3)c12,55.6% (inactive)
